# Bioassay records deposited in PubChem BioAssay by The Scripps Research Institute Molecular Screening Center.
# Rows were chosen to be rich in hits. Some 0.81% of all compounds tested hit in one or more screens of this group.
# NR5A2 inv ag: suppresses constitutive activity of human LRH-1; O00482; HEK293T StAR-luciferase reporter, LRH-1 transfected, 24 h; inhibition, % at 3.6 µM; 360,000 tested, 0.13% active;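 active = inhibition above the mean inhibition of all tested compounds plus 3 SD, cut at about 73% in these data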;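 note: 0% = DMSO wells and 100% = reporter-only cells lacking LRH-1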
# Target sequence (O00482 whole entry, looked up): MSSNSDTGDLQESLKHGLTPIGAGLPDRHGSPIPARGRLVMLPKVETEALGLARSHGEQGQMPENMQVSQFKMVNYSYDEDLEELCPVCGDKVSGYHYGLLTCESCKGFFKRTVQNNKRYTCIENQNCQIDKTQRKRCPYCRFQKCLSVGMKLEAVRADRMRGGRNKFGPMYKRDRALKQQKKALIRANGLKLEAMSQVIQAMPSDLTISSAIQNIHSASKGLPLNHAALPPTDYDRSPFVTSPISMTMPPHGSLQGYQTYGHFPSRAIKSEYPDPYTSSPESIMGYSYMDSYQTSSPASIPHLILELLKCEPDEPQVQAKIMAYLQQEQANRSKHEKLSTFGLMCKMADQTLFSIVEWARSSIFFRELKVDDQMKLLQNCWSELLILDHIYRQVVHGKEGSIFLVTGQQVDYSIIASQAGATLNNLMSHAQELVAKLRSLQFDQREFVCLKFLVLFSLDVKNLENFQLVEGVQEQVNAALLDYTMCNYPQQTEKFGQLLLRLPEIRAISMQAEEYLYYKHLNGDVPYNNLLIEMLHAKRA
# NCOA3 inh: human NCOA3 inhibition. 360,000 tested, 0.17% active. HEK293 GAL4-SRC3 luciferase reporter, luminescence. inhibition, % at 3.6 µM. Q9Y6Q9;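 active = inhibition above a per-campaign cutoff, the mean of all compounds plus 3 SD, cut at about 60% in these data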;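 note: 0% = DMSO-treated cells and 100% = gossypol-treated cells at 36 µM; higher means less SRC3-driven luciferase light from the GAL4 reporter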
# NCOA1 inh: inhibitors of human steroid receptor coactivator 1 (SRC1). AID 588354. 360,000 tested, 0.12% active. Q15788. HEK293 GAL4-SRC1 luciferase reporter, luminescence. inhibition, % at 3.6 µM;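 active = inhibition above the campaign mean plus 3 SD, with each screening campaign given its own cutoff, cut at about 60% in these data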;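 note: 0% = DMSO treated cells and 100% = gossypol at 36 µM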
# SRC2 inh: inhibits human steroid receptor coactivator 2; HEK293 GAL4-SRC2 luciferase reporter, luminescence; inhibition, % at 9 µM; 370,000 tested, 0.17% active; AID 651957;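 active = inhibition above the mean inhibition of all tested compounds plus 3 SD, set per campaign, cut at about 52% in these data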;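 note: 0% = DMSO treated cells and 100% = cells given Gossypol at 36 µM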
# COUP-TFII inh: blocks human COUP-TFII nuclear receptor. HEK293T NGFI-A luciferase reporter, luminescence. inhibition, % at 8.6 µM. 370,000 tested, 0.7% active. AID 686940;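 active = inhibition above a per-plate cutoff, mean inhibition of test wells between control levels plus 3 SD, cut at about 38% in these data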;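 note: cells cotransfected with COUP-TFII expression vector driving the NGFI-A reporter; 0% = median of COUP-TF2 test wells and 100% = reporter-only cells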
# Gal4-VP16 ctr: VP16 inhibition counter-screen for COUP-TFII. shares compounds with COUP-TFII inh. HEK293 Gal4-VP16 luciferase reporter, luminescence. inhibition, % at 8.5 µM. 2,500 tested, 25% active. AID 687007; in the data active = inhibition above about 13%
# COUP-TFII conf: COUP-TFII (NR2F2) inhibition, confirmation assay; shares compounds with COUP-TFII inh; HEK293 NGFI-A luciferase reporter, luminescence; inhibition, % at 8.5 µM; 2,500 tested, 45% active;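 active = mean inhibition over three repeats above a set limit taken from the earlier primary screen, cut at about 38% in these data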;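 note: 100% = cells given the luciferase reporter alone without the COUP-TF2 vector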
# Active calls of the source: *; . = no result given; ! = not confirmed by another sample.
SMILES,NR5A2 inv ag,NCOA3 inh,NCOA1 inh,SRC2 inh,COUP-TFII inh,Gal4-VP16 ctr,COUP-TFII conf
Cn1nnnc1NCc1cccc(Cl)c1,-9,4,0,1,-2,.,.
Cc1cc(C(=O)COc2ccccc2C(N)=O)c(C)n1CC1CCCO1 (stereo not drawn),33,21,-21,-2,57*,-24,39*
COC(=O)c1ccccc1NS(C)(=O)=O,20,10,-1,8,103*,-3,-6
CCOC(=O)c1csc(NC(=O)C2CCCN(S(=O)(=O)c3ccc([N+](=O)[O-])cc3)C2)n1 (stereo not drawn),.,.,.,14,46*,-7,23
Cc1ccccc1OCCCCn1cnc2ccccc21,20,-11,12,7,39*,-16,17
Cc1cc(C(=O)COC(=O)c2cc(O)c3ccccc3c2O)c(C)n1CC1CCCO1 (stereo not drawn),10,11,-59,.,.,.,.
Brc1ccc2ncnc(NCc3ccccc3)c2c1,41,64*,67*,55*,58*,18*,49*
CCOC(=O)CC(=O)CSc1[nH]c(=O)cc(C)c1C#N,-8,31,6,-15,-16,.,.
Cc1ccc(CNC(=O)c2cc3c(C)nc4ccccc4c3o2)cc1,33,9,0,14,48*,3,25
CC1Cc2ccccc2N1C(=O)CSc1nnc2n1C(C)(C)Cc1ccccc1-2 (stereo not drawn),12,-2,7,5,9,.,.
Cc1noc(C)c1COc1ccccc1C(=O)N(C)Cc1ccc(C(C)(C)C)cc1,13,25,-8,-1,41*,-5,15
COc1ccc(-n2c(COc3ccccc3)nnc2SCC(=O)Nc2ccc3c(c2)OCCO3)cc1,.,.,.,7,16,.,.
COc1cc(C(=O)NCc2cccnc2)ccc1OCC(=O)Nc1cccc(C(F)(F)F)c1,26,1,11,31,30,.,.
CCN(CC)S(=O)(=O)c1cccc(NC(=O)c2ccc(Br)cc2)c1,-6,22,-3,11,39*,-6,2
CCCCOc1ccc(Cl)cc1Nc1nc(NCCO)nc(N2CCCC2)n1,20,3,-4,-2,-4,.,.
CN(C)c1cc[n+](CC(=O)c2ccc(-c3ccccc3)cc2)cc1,86*,57,35,-3,52*,12,48*
CCC(C(=O)NCc1ccccc1)n1c(CSCCOc2ccccc2)nc2ccccc21 (stereo not drawn),45,.,.,75*,58*,8,23
Cc1ccc(-n2nc3c(=O)n(C(C)C(=O)NCc4ccccc4Cl)nc(C)c3c2C)cc1 (stereo not drawn),27,-4,-11,12,47*,5,39*
CCOc1ccc(CCNC(=O)c2cc3sccc3n2CC)cc1OC,.,.,.,12,57*,-10,20
Cc1cc(C(=O)CN2C(=O)c3ccccc3S2(=O)=O)c(C)n1-c1ccccc1,-10,-5,-12,41,35,.,.
CN(Cc1ccccc1)c1ncnc2sccc12,12,16,-2,23,21,.,.
C=CCOc1ccc(C(c2c(C(=O)O)[nH]c3ccccc23)c2c(C(=O)O)[nH]c3ccccc23)cc1,25,-8,-29,-20,4,.,.
CN(C)Cc1nc2ccccc2c(=O)n1Cc1nc(-c2cc3ccccc3o2)cs1,-5,-1,13,8,14,.,.
CCN(CC)c1ccc(/C=C/c2cccc[n+]2C)c(OC)c1,82*,61,58,4,78*,19*,74*
c1ccc(-c2ccc(C3=Nn4c(nnc4-c4ccncc4)SC3)cc2)cc1,.,.,.,7,0,.,.
SMILES,NR5A2 inv ag,NCOA3 inh,NCOA1 inh,SRC2 inh,COUP-TFII inh,Gal4-VP16 ctr,COUP-TFII conf
COC(=O)c1ccc2nc(Nc3nc4ccc(F)cc4s3)sc2c1,1,33,26,7,52*,-10,58*
COC(=O)[C@H](CC(C)C)N1Cc2nnn(Cc3ccccc3)c2-c2cc(F)ccc2S1(=O)=O,.,.,.,-29,-5,.,.
CCCS(=O)(=O)NC(=O)C1(C)CCCN(C(=O)c2ccc3ccccc3c2)C1 (stereo not drawn),-1,-6,-8,-4,2,.,.
O=S(Cc1ccc(Br)cc1)Cc1nnc(SCc2ccc(Cl)cc2)n1-c1ccccc1 (stereo not drawn),33,27,14,10,45*,2,28
CCN(CC)C(=O)c1oc2ccc(S(=O)(=O)N3CC(C)CC(C)C3)cc2c1C (stereo not drawn),25,21,-20,14,51*,1,49*
C=CCSc1nc2ccccc2n1C(=O)/C=C/c1cc(OC)c(OC)c(OC)c1,-28,36,-7,6,46*,17*,71*
Cc1ccc(NC(=O)c2cc(CC(C)C)nc3ccccc23)cc1,-3,11,-40,-16,17,.,.
CCCc1ccc(C(=O)O/N=C(\N)c2ccccn2)cc1,45,47,55,59*,68*,-31,53*
CCN1CCN(C(=O)c2cc(COc3ccc4ncccc4c3)on2)CC1,12,6,20,1,38*,-2,19
CCCNC(=O)C[C@@H]1C[C@H]2c3cc(NC(=O)c4ccc5c(c4)OCO5)ccc3O[C@H]2[C@@H](CO)O1,-5,-9,-1,-5,-12,.,.
CCN(CC)S(=O)(=O)c1cc(NC(=O)C2CCN(c3ncnc4sc(C)c(C)c34)CC2)ccc1Cl,24,19,32,-2,-3,.,.
N#Cc1c(NC(=O)CCCC(=O)O)sc2c1CCCCC2,-27,-13,-66,61*,46*,17*,1
COc1ccc(Br)cc1/C=C/C(=O)Nc1ccc2ccccc2c1,-3,-9,-36,1,-6,.,.
CC[C@H](C)[C@H]1CNC(=O)C(=O)N1CC1CCN(CC(C)C)CC1,.,.,.,-9,-14,.,.
COc1ccccc1NS(=O)(=O)c1cccc(C(=O)NC2CCN(Cc3ccccc3)CC2)c1,43,28,53,.,.,.,.
COc1cc(C)c(Br)cc1S(=O)(=O)NCc1ccccc1,-1,1,1,0,-2,.,.
O=C(Nc1cccc(S(=O)(=O)N2CCCCC2)c1)c1ccc2c(=O)n3c(nc2c1)CCCCC3,26,32,13,26,45*,0,49*
COc1ccc(NC(=O)C2Cc3c(-c4ccc(NC(C)=O)cc4)ccnc3O2)cc1OC (stereo not drawn),18,-8,8,2,-5,.,.
